Experimental findings from PubChem BioAssay AID651719 (The Scripps Research Institute Molecular Screening Center, 2012) are described below.

Each structure is given as a SMILES string. The campaign covered roughly 360,000 compounds. About 1,600 (0.44%) were called active. The sample holds actives, similar compounds and a random draw of the others, so the mix is not that of the screen. Values without a mark were called inactive.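 Rule for the calls: active = inhibition above the screen-wide average plus 3 SD (cut at about 13% in these data); inactive = the rest.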

Sequence of Galanin receptor type 3 (Homo sapiens) (O60755 1-299 limits assumed): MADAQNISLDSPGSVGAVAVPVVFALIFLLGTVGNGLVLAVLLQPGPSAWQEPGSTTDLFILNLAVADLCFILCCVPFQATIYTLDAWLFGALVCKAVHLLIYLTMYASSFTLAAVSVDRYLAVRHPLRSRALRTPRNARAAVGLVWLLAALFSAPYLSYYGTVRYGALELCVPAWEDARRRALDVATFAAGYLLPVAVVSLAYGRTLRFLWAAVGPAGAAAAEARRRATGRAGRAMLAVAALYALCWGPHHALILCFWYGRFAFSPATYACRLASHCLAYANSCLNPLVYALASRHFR

The assay concerns the target Galanin receptor type 3 (Homo sapiens) (UniProt O60755). Briefly: GalR3 antagonists in HEK293 cells, primary screen, cell-based, fluorescence readout (AID 651719).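 Note: forskolin and galanin both at EC90 stimulate the cells; cAMP rise reported by CNG channel membrane potential dye signal; 0% = forskolin plus galanin with DMSO and 100% = forskolin alone.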 Particulars: HEK293 GalR3-CNG cAMP membrane potential fluorescence; at 3 µM; stronger effect = higher value; galR3 body fused to GalR1 C-terminus.
As to `COC(=O)c1cc2c(c3c4cc(F)ccc4n(S(=O)(=O)c4ccccc4)c13)C(=O)N(Cc1ccccc1OC)C2`, the inhibition was -5.48%. Under `O=C(NCc1ccccc1)[C@H]1CCCN1C(=O)[C@H]1CCCN1C(=O)N1CCOCC1` stands -7.58%. `COc1ccc(NS(=O)(=O)c2ccc(NC(=O)c3ccc(N(C)S(C)(=O)=O)cc3)cc2)cc1`: the inhibition is 82.7% (active). Under `COC(=O)CNC(=O)c1ccccc1[N+](=O)[O-]` stands -2.07%. For `CCOc1ccc(C(C)=O)cc1COC(=O)CNC(=O)c1cccs1`, the inhibition is -0.09%. Under `CCCn1nc(C(=O)Nc2ccc3nc(C)sc3c2)c2ccccc2c1=O` stands -5.64%. Under `CCc1ccc(-c2nc(SCC(=O)NC3CCCC3)n[nH]2)cc1` stands 24.9% (active); under `COc1ccc(-c2ccccc2C2Cc3nnccc3CN2C(=O)Nc2ccccc2)cc1` (configuration not stated), -8.69%. Under `O=C(NCC(=O)N(CC1CCCO1)C(C(=O)NC1CCCCC1)c1ccccc1)c1ccco1` (configuration not stated) stands -3.5%; under `Cc1ccc(NC(=O)N2c3ccccc3SC2c2ccco2)c(C)c1` (configuration not stated), -5.21%; under `O=C(/C=C/c1c(Cl)cccc1Cl)NCc1ccccc1`, -6.6%.

In the case of `O=C(CC(c1ccccc1)c1ccccc1)NCC(O)c1ccc([N+](=O)[O-])cc1` (configuration not stated), the inhibition is -3.68%. Turning to `O=C(O)Cn1cnc2c(NCc3ccccc3)ncnc21`, the inhibition was -5.71%. Regarding `COc1ccc(-c2cc(C(F)(F)F)nc(S(C)(=O)=O)n2)cc1OC`, the inhibition is 20.7% (active). Under `O=C(C1CCCN(S(=O)(=O)c2ccccc2)C1)N1CCN(c2ccc(F)cc2)CC1` (configuration not stated) stands -0.67%. For `Nc1nc2c(ncn2[C@@H]2O[C@H](C(=O)N[C@@H](Cc3ccccc3)C(=O)NCc3ccccc3)[C@@H](O)[C@H]2O)c(=O)[nH]1`, the inhibition is -5.49%. Under `COc1cc(C(=O)Nn2c(CC(C)C)nc3ccccc3c2=O)cc(OC)c1OC` stands -0.49%; under `COC(=O)C1=C(C)N(Cc2cccc(C(F)(F)F)c2)C(=NCc2ccccc2)NC1c1ccccc1C(F)(F)F` (configuration not stated), -3.46%. Under `Nc1ncnc2c1ncn2[C@@H]1O[C@H](C(=O)NCC(F)(F)F)[C@@H](O)[C@H]1O` stands -9.69%; under `N#CC1=C(N)Oc2n[nH]c(CSc3ccccc3)c2C12C(=O)Nc1ccccc12` (configuration not stated), -2.39%; under `CCOC(=O)c1c(NC(=O)CSc2nccc(=O)[nH]2)sc(C)c1C`, 14.3% (active). Under `O=C(NS(=O)(=O)c1cccs1)[C@H]1O[C@@H](n2ccc(=O)[nH]c2=O)[C@H](O)[C@@H]1O` stands -5.05%; under `Clc1cccc2c1C1CC2CCN1Cc1ccccc1` (configuration not stated), -7.78%. Regarding `COC(=O)c1c(-c2ccc(OC)cc2)c2c(c3c4cc(OC)ccc4n(S(=O)(=O)c4ccc(F)cc4)c13)C(=O)N(C)C2`, the inhibition is -4.47%. Under `OC[C@@H]1CN(Cc2ccc(-c3ccccc3)cc2)C[C@H](n2cnc3c(NC4CCCC4)ncnc32)O1` stands 27.1% (active); under `Cn1cnc([N+](=O)[O-])c1Sc1n[nH]c(N)n1`, -10.2%. Under `CSc1ccc(-c2c(C#N)c(N)nc3c2c(C)nn3-c2ccccc2)cc1` stands -3%. Under `CC(C)(CNC(=O)c1ccc(Cl)c(S(=O)(=O)N2CCc3ccccc3C2)c1)N1CCOCC1` stands 98.3% (active); under `COc1ccc(C(=O)NC2CCCc3c2cnn3-c2cccc(C)c2C)c(OC)n1` (configuration not stated), 4.34%; under `Cc1cc2c(nc1C)CCCN2C`, -4.98%.

`CC(Nc1ccc([N+](=O)[O-])cc1[N+](=O)[O-])c1ccccc1` (configuration not stated): the inhibition was -6.77%. Under `CCOC(=O)CN1C(=O)C(=O)c2cc(C)ccc21` stands -3.3%; under `CCCCCCCCN1C(=O)[C@@H](CC(=O)NCc2ccc(C)o2)C[C@@]2(C(=O)OC)C1=C[C@H](C(C)(C)C)O[C@@H]2C`, -4.99%; under `O=c1[nH]c(-c2ccccc2)cn1C1CCN(Cc2ccc(-c3nc4ccc(F)cc4nc3-c3ccccc3)cc2)CC1`, -7.59%.

In the case of `COc1ccc(C2OCC3(CO2)SC(=O)NC3=O)cc1OC` (configuration not stated), the inhibition is -2.1%. Under `CCOC(=O)CNC(=O)N(C)[C@H]1C[C@H]2c3[nH]c4c(-c5ccc6c(c5)OCO6)cccc4c3CCN2C(=O)[C@H]1[C@H](C)O` stands -5.71%. Under `Cc1cc(C)c(C#N)c(SCc2ccc3c(c2)OCO3)n1` stands -0.74%; under `CC(C)[C@@H](C(=O)OCC(=O)c1ccc2c(c1)NC(=O)CO2)N1C(=O)c2ccccc2C1=O`, 42.5% (active). Under `CCOc1ccccc1C(=O)N1CCC[C@@H]1C(=O)N1CCC[C@H]1C(=O)NCc1ccccc1` stands -4.67%. For the compound `Cc1ccc(F)cc1NC(=O)Cc1nn(C)c(=O)c2ccccc12`, the inhibition is 41.5% (active).

As for `Cn1cnc([N+](=O)[O-])c1Sc1ccccc1`, the inhibition was -2.26%. Under `CCOC(=O)c1c(NC(=O)CSc2nnc(CNc3ccc(C)cc3C)o2)sc(C)c1C` stands -5.1%.

Consider `CNC(=O)NC(=O)CSc1nnc(-c2ccc(F)cc2)n1CC1CCCO1` (configuration not stated), for which the inhibition was 29.6% (active). Under `COCCNc1nc(N)c([N+](=O)[O-])c(N2CCCCCC2)n1` stands -10.6%; under `COc1cc2c(cc1OC)C(Cc1cc(OC)c(OC)cc1[N+](=O)[O-])=NCC2`, -6.44%.

Take `C[C@@H]1CN([C@H](C)CO)C(=O)CCCn2cc(nn2)CO[C@H]1CN(C)C(=O)Nc1ccc(N2CCCCC2)cc1`: the inhibition was -3.62%. Under `Cc1ccc(S(=O)(=O)N2CCN(C(=O)COC(=O)c3c(C)noc3C)CC2)c(C)c1` stands -3.17%; under `COc1ccc(-c2csc(-c3cccs3)n2)cc1OC`, 14.8% (active); under `OC(c1ccccc1)(c1ccccc1)C1CCN(CCCOc2ccc(-c3ccsc3)cc2)CC1`, -4.38%. Under `COC(=O)c1ccc(CN2C(=O)[C@]3(OCCC=C[C@H]3C)c3c(Br)cccc32)cc1` stands -6.8%; under `CC(C)(C)NCc1cc(Br)ccc1OC1CCCC1`, -9.54%; under `CCOc1cc(C(=O)N2CCc3cc(OC)c(OC)cc3C2)ccc1OC(F)F`, 31.5% (active). Under `COc1ccc(C2=CN(Cc3ccccc3)C(c3ccc(OC)cc3)CC2=O)cc1` (configuration not stated) stands -4.04%; under `COC(=O)c1ccccc1NC(=O)CSc1n[nH]c(-c2ccncc2)n1`, -2.72%; under `CCN1/C(=C\c2ccc3ccccc3[n+]2CC)Sc2cc(C)ccc21`, 45.8% (active).

`CC(C)(C)n1nc(C2CC2)c(Br)c1NC(=O)c1ccccc1F`: the inhibition is -6.97%. Under `CC(=O)c1c(C)[nH]c(C(=O)COC(=O)c2cccs2)c1C` stands -4.13%; under `COCCCNC(=O)C[C@H]1C[C@@]2(C(=O)OC)C(=C[C@H](C(C)(C)C)O[C@@H]2C)N(Cc2ccc3c(c2)OCO3)C1=O`, -0.33%; under `O=C(/C=C/c1c(F)cccc1Cl)Nc1nn[nH]n1`, 13.1% (active).

For the compound `CN(C)S(=O)(=O)c1ccc(C(=O)NCC(C)(C)N2CCOCC2)cc1`, the inhibition is -0.16%. Under `O=C(Nc1ccccc1Cl)c1ccccc1S(=O)(=O)c1ccccc1[N+](=O)[O-]` stands 0.75%. Under `C=CCC1(CC=C)CCCN1C(=O)c1cc(COc2ccc(-n3cncn3)cc2)on1` stands 80.6% (active). Under `O=C(CC1C(=O)NCCN1CC(c1ccccc1)c1ccccc1)NCC1CCOCC1` (configuration not stated) stands -1.82%; under `COc1ccc(N2CCN(C(=O)c3ccccc3NC(=O)C3=C(C)OCCS3)CC2)cc1`, -6.97%; under `NC(=O)c1ncn([C@@H]2O[C@H](C(=O)O)[C@@H](O)[C@H]2O)n1`, -7.36%. For `COc1cc(NC(=O)CSc2ccc(-c3cccnc3)nn2)cc(OC)c1`, the inhibition is -2.54%. Under `CCCOc1ccc(Cn2c(O)cc(=O)[nH]c2=O)cc1` stands 4.51%. Under `CC(=O)c1ccc(NC(=O)C(C)N(C)CC(=O)Nc2ccccc2Cl)cc1` (configuration not stated) stands -3.44%; under `CC(=O)OC(C)C[N+](C)(C)C` (configuration not stated), 32.6% (active). Under `COc1cc2c(cc1OC)CN(C(=O)c1ccc(S(=O)(=O)N3CCCCCC3)cc1)CC2` stands 1.33%; under `OC[C@@H]1CN(Cc2cccs2)C[C@H](n2cnc3c(NC4CCCC4)ncnc32)O1`, -8.57%; under `CCNC(=S)Nc1ccc(OC(F)(F)F)cc1`, 13.5% (active).

Turning to `CCOC(=O)c1c(NC(=O)CSc2nnc(Cc3csc(N)n3)n2C)sc(C)c1C`, the inhibition was -6.84%.

For `CCN(CC(=O)NCc1ccc(Cl)cc1)C(=O)c1c(C)noc1C`, the inhibition is -4.16%. Under `O=C1Nc2ccccc2C1=NN=Cc1ccco1` stands -6.76%; under `CCCOc1ccc(Cc2c(Cl)nc(SC)nc2NC)cc1`, 63.8% (active). Under `Cc1ccc(S(=O)(=O)NC(=O)c2cccc(C)c2)cc1` stands -0.66%.

Regarding `CC(C)CNc1cccc2c1S(=O)(=O)N[C@H](C)CO2`, the inhibition is -4.46%.

With `CN(CC(=O)Nc1ccc(Cl)c(C(F)(F)F)c1)C(=O)CCC(=O)c1ccccc1`, the inhibition was -4.03%.

On to `Nc1ncnc2c1ncn2[C@@H]1O[C@H](C(=O)N[C@@H](CCc2ccccc2)C(=O)NCC(=O)N2CCOCC2)[C@@H](O)[C@H]1O`, for which the inhibition is -4.93%. Under `COc1ccc(-c2cc(C(F)(F)F)nc(SCCC(=O)NCc3ccco3)n2)cc1` stands -3.08%; under `O=C(NCc1ccccc1)[C@@H]1CCCN1C(=O)[C@@H](NS(=O)(=O)c1ccc(F)cc1F)C1CCCCC1`, -7.14%.

Turning to `COc1ccc(C2C(C#N)=C(N)Oc3n[nH]c(C)c32)cc1CN1CCN(c2ccc(F)cc2)CC1` (configuration not stated), the inhibition is -5.67%. Under `COC(=O)C1=C(C)NC(=S)NC1c1ccc(OC)cc1` (configuration not stated) stands -6.49%; under `O=C(NC(Nc1nc2ccc([N+](=O)[O-])cc2s1)(C(F)(F)F)C(F)(F)F)c1ccccc1`, 20% (active). Under `O=C(CSc1ccc(-c2cccs2)nn1)Nc1ccccc1F` stands -4.48%; under `CCOC(=O)C1CSCCS(=O)(=O)N1Cc1ccc(Cl)cc1` (configuration not stated), -4.45%.
